According to PubChem BioAssay (NCI):
Compounds without any hit were thinned out: in the full panel of roughly 83,000, 20% have a hit.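 Treatment: one concentration, 48 hours, 96-well format. Scoring: percent growth, with anything below 10 considered active.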 Values without a mark were called inactive. The source made the active and inactive calls.

The compounds below were run on HL-60(TB) leukemia (assay: NCI-60 one-dose screen, 48 h (100 = growth as untreated, 0 = no growth, -100 = all killed)). Conditions: 10 µM unless noted.

| Compound | growth |
| --- | --- |
| CCOC(=O)C1=C(CSC(=S)N(C2CCCCC2)C2CCCCC2)N(C)C(=O)NC1c1ccccc1 (stereo not given) | 15.3% |
| COc1cnccc1-c1nc2ccc3[nH]ncc3c2c2c1CCCC2 | 35.1% |
| CCCCCCCCCCCCCCCCCC1=NC(C)(C)CN1CC(C)O (stereo not given) | 61% |
| CCCN1C(=O)/C(=c2\sc3n(c2=O)C2C(NN=3)N(CC)C(=O)N2CC)c2ccccc21 (stereo not given) | -40.8% (active) |
| O=C(Nc1ccccc1O)c1ccc(-c2ccc(Cl)cc2Cl)o1 | 83.7% |
| COc1ccc2nc(-c3ccc(OC)c(OC)c3)cc(-c3nnc(SCC(=O)Nc4ccc(/C(C)=N\O)cc4)n3-c3ccccc3)c2c1 | 26.3% |
| Cc1ccc(S(=O)(=O)NCC[C@@H]2C[C@H]2c2cc3ccccc3s2)cc1 | 112% |
| O=C(/C=C/c1ccc(Cl)cc1)c1cccc(OCCCOc2cccc(C(=O)/C=C/c3ccc(Cl)cc3)c2)c1 | 96.2% |
| COc1ccc2nc(NC(=O)/C(=C/c3cc(OC)c(OC)c(OC)c3)c3ccc(OC)c(OC)c3)sc2c1 | 94.5% |
| COC1=C(OC)C(=O)C(OC)=C(OC)C1=O | 102% |
| CN(C)CCS(=O)(=O)CCN(C)C | 110% |
| COc1ccc(-c2nn(-c3ccc(NC(=O)c4ccc(Cl)c(Cl)c4)cc3)cc2-c2ccncc2)cc1Cl | 13.5% |
| Cc1ccc(-c2cc3c(SCC(=O)Nc4cc(C(F)(F)F)ccc4Cl)nccn3n2)cc1 | 12.6% |
| NC(=O)c1c(NC(=O)c2ccccn2)sc2c1CCC(=O)C2 | -0.0087% (active) |
| Clc1ccc(C2=NN(c3ccc(Cl)cc3)C(c3cccc(Nc4ccnc5cc(Cl)ccc45)c3)C2)cc1 (stereo not given) | 102% |
| O=C(O)C(SC(C(=O)O)c1ccccc1)c1ccccc1 (stereo not given) | 95% |
| CCc1c(C)c2ccc(O)c(-c3cc(-c4ccccc4)c(C#N)c(=O)[nH]3)c2oc1=O | 109% |
| Cc1cc(C)nc(SCC(=O)Nc2cccc(N=Cc3ccccc3O)c2)n1 | 96.6% |
| COc1ncc(-c2ccc3nccc(C#CCN4CCN(S(C)(=O)=O)CC4)c3c2)cc1NS(=O)(=O)c1ccc(F)cc1F | -18.6% (active) |
| COc1cccc(-c2nn(-c3ccccc3)cc2-c2ccnc(NCCCNC(=O)c3cccc(C(F)(F)F)c3)c2)c1 | 7.43% (active) |

| Compound | growth |
| --- | --- |
| COc1ccc(Cl)cc1NC(=O)C(Br)C(Br)C(=O)O (stereo not given) | 1.26% (active) |
| CCOC(=O)c1coc(C(=O)OCC)c1C(=O)OCC | 105% |
| O=C1Nc2cc(-c3cccc(O)c3)ccc2/C1=C/c1ccc[nH]1 | 6.76% (active) |
| Cc1nnc(NC/C=C/c2ccccc2)s1 | 98% |
| COc1cc(CCNc2nc3cc(N)cc(N)c3nc2-c2ccccc2)cc(OC)c1 | -66.1% (active) |
| COc1ccc(-n2cnc3c(sc4ncc(Cl)cc43)c2=O)cc1 | 90.1% |
| COc1ccc(-c2nnc(SCC(=O)N3CCN(c4cc5c(cc4F)c(=O)c(C(=O)O)cn5C4CC4)CC3)o2)cc1OC | 66.8% |
| Cc1cccc2c3c(sc12)C(c1ccc(F)cc1)C(C#N)=C(N)O3 (stereo not given) | -21.8% (active) |
| Clc1nnc2c3ccccc3ccn12 | 92.6% |
| CCOC(=O)C1=C(N)Oc2c(sc3c(C)cccc23)C1c1ccc(Cl)cc1 (stereo not given) | 1.5% (active) |
| Cc1cc(C)cc(Nc2cc(C)nc3nc(C(F)(F)F)nn23)c1 | 15.4% |
| CCCCCCCCCCCCCCCC(=O)OC[C@@]1(O)C[C@@]23CC[C@@H]4C(C)(C)[C@H](O)CC[C@@]4(C)[C@@H]2CC[C@H]1C3 | 101% |
| CC(Sc1nc2ccccc2c(=O)n1CCc1ccc(S(N)(=O)=O)cc1)C(=O)Nc1ccc(Cl)cc1 (stereo not given) | 86.2% |
| COc1cc(-c2nc3cc(Cl)c(Cl)cc3[nH]2)ccc1OCC(=O)N=Nc1c(O)[nH]c2ccccc12 | -51.5% (active) |
| COc1cc(/C=N/Nc2nc(-c3ccc(F)cc3)c(C#N)c(N3CCOCC3)n2)ccc1O | 72.5% |
| Cc1ccc(OCCOCCOCCOc2ccc(C)n(O)c2=S)c(=S)n1O | 37.6% |
| CCOC(=O)c1c(NC(=S)Nc2ccc([N+](=O)[O-])cc2)sc2c1CCCCC2 | 70.5% |
| CN(C)c1ccc(C(=C2C=CC(=[N+](C)C)C=C2)c2ccc(N(C)C)cc2)cc1 (tested in a mixture with another compound) | -51.3% (active) |
| CCCCNC(=O)Oc1ccc(/C(=C(\C)c2ccccc2)c2ccc(OCCN3CCCCC3)cc2)cc1 | 49.4% |
| CCC(C#N)(CC)c1ccccc1 | 102% |
